Experimental data published in PubChem BioAssay (NCATS).
Records with an inconclusive call do not appear. Calls of active or inactive are those of the source. The call rests on the fitted dose curve; in most records, active means well fitted curve in the direction sought with a large enough effect; inconclusive means small, poorly fitted or top-dose-only effect, or another doubt; inactive means no such curve, though single readings can be large; an effect the other way counts as inactive or inconclusive.

Biological target: Arylsulfatase A (Homo sapiens) (UniProt P15289)
Sequence (P15289 whole entry, looked up): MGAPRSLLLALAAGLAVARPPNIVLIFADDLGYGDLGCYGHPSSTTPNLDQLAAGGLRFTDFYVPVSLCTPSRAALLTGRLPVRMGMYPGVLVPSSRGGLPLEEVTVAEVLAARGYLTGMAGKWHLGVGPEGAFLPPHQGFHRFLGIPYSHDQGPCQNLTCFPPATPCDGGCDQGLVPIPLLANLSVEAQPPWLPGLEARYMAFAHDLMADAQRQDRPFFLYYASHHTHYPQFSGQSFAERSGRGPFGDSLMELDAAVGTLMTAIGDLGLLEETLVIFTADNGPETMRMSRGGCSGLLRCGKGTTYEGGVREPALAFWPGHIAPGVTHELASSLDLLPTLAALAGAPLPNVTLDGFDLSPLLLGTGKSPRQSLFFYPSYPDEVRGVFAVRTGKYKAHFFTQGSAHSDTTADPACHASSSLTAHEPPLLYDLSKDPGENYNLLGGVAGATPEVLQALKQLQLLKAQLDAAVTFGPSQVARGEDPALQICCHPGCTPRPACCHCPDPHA
Assay: qHTS screen for enhancers of Arylsulfatase A (ASA1): LOPAC Validation Assay (AID 720538); on activity change, positive = activation: 0% is about no effect
Settings: ASA enzyme activity, LOPAC qHTS enhancer assay; series mostly up to 57.5 µM; activity change, positive = activation: at the top concentration
How it was run: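 Cell-based enhancement test: residual ASA activity in SV40-transformed I179S patient fibroblasts is measured by pNCS turnover (0.5mM final, 14h, room temperature) following 48h compound incubation; higher fluorescence indicates activation.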

SMILES	activity change, positive = activation	outcome
NC(CCP(=O)(O)O)C(=O)O (centres undefined)	-29.1% (inactive)	–
CC(=O)[C@H]1CCC2C3CC[C@H]4C[C@H](O)CC[C@]4(C)C3CC[C@@]21C (some centres undefined)	-7.62% (inactive)	–
NCCc1c[nH]c2ccc(O)cc12	–	inactive; inhibitor; fitted 4.2562 uM
O=C(N[C@H]1CN2CCC1CC2)c1ccc(Cl)cc1	-7.34% (inactive)	–
CN1C2CCC1CC(OC(=O)c1cc(Cl)cc(Cl)c1)C2 (centres undefined)	-6.86% (inactive)	–
CCCN(CCC)[C@@H]1CCc2ccc(O)cc2C1	-4.05% (inactive)	–
NC(CP(=O)(O)O)C(=O)O (centres undefined)	-38.3% (inactive)	–
S=C(NC1CCCCC1)N1CCC(c2cnc[nH]2)CC1	-43.3% (inactive)	–
CNCCc1c[nH]c2ccc(O)cc12	-76.3% (inactive)	–
Cn1cnc(CCN)c1	–	inactive

Test system: not listed separately
Assay: qHTS for compounds that reverse cellular toxicity of Amyloid beta (A-beta) peptide in yeast: LOPAC Validation Assay (AID 720559);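 further: plate controls were DMSO for no effect and equimolar ferric chloride plus clioquinol rescue for full effect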
Settings: yeast expressing A-beta; series mostly up to 46.1 µM; growth rescue, positive = activation: at the top concentration
How it was run: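 Here, A-beta-toxic yeast grow with test compounds at 30 C for 48 hr before optical density at 600 nm is recorded; data are normalized against DMSO and the FeCl3-clioquinol control.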

SMILES	growth rescue, positive = activation
CNCCc1ccc(O)c(O)c1	-0.343% (inactive)
CC(Cc1ccc(O)cc1)NCC(O)c1cc(O)cc(O)c1 (centres undefined)	-1.25% (inactive)
NCc1cc(=O)[nH]o1	-3.19% (inactive)
CCCN1CCC[C@H](c2cccc(O)c2)C1	-8.87% (inactive)
c1ccc(CCCN2CCN(CCOC(c3ccccc3)c3ccccc3)CC2)cc1	3.83% (inactive)
CCCN(CCC)C1CCc2ccc(O)cc2C1 (centres undefined)	-0.196% (inactive)
C[C@@H]1O[C@H](C[N+](C)(C)C)C[C@H]1O	-3.11% (inactive)
NCCc1c[nH]c2ccccc12	-3.95% (inactive)
c1ccc2sc(C3(N4CCCCC4)CCCCC3)cc2c1	-2.03% (inactive)
COc1cc(C(O)CN)ccc1O (centres undefined)	-2.36% (inactive)
C=CCN1CC[C@]23CCCCC2[C@H]1Cc1ccc(O)cc13 (some centres undefined)	-6.14% (inactive)
O=C(Cc1ccc(Cl)c(Cl)c1)N1CCCCC1CN1CCCC1 (centres undefined)	-4.29% (inactive)
CCCCc1ccc(C(=O)O)nc1	1.53% (inactive)
NC(=NCCC[C@H](N)C(=O)O)N[N+](=O)[O-]	-7.47% (inactive)
